Most compounds without a hit are left out; they make up all but 21% or so of the library.
Shiga toxin inh = Shiga toxin inhibition; Vero cells, Shiga toxin protein synthesis inhibition reporter; inhibition, % at 38.7 µM; hit rate 9.2% among 290,000; AID 2315; in the data active means inhibition mostly above about 28%, no sharp cut-off; inactive means mostly below about 43%; further: 0% is about no effect
Pf growth 48h = inhibits P. falciparum growth in the first generation, 48 h. P. falciparum luciferase growth in erythrocytes, 48 h. Potency, µM (series often up to 28.7 µM), for the others: top-dose activity change, negative = inhibition, actives largely listed as inhibitors. hit rate 5.9% among 310,000; further: potency means the concentration at half of the fitted maximal effect; on the % scale 0 is the no-effect control and ±100 the full control effect
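Erythrocytes infected with P. falciparum carrying an integrated firefly luciferase reporter (2% hematocrit, 0.1% parasitemia final) were exposed to compounds in RPMI 1640 with 0.5% Albumax at 37 C, 5% CO2. Growth inhibition was scored as reduced luminescence.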
Cycloheximide cs = counter-screen for Shiga toxin inhibitors: cycloheximide protein synthesis inhibition; cell reporter, cycloheximide protein synthesis inhibition counterscreen; max response, %; hit rate 12% among 300,000; AID 2314; in the data active means max response mostly above about 13%, no sharp cut-off; inactive means mostly below about 14%; further: read at 38.3 µM for the half of the compounds with a filed dose; 0% is about no effect
Pf growth 96h = P. falciparum growth inhibition at 96 hour, primary screen for plastid delayed-death inhibitors; Potency, µM (highest dose often 28.7 µM), for the others: at the top dose activity change, negative = inhibition, most hits filed as inhibitors; AID 504834; hit rate 6.9% among 320,000; P. falciparum luciferase reporter growth, 96 h; further: potency means the concentration at half of the fitted maximal effect; on the % scale 0 is the no-effect control and ±100 the full control effect
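Cell-based qHTS: luciferase-tagged P. falciparum in erythrocytes (2% hematocrit, 0.05% parasitemia final) incubated with compounds for 96 hours, 37 C, 5% CO2; luciferase detection reagent then added and luminescence measured.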
NS1 function inh = inhibitors of influenza NS1 protein function | Potency, µM (top dose mostly 46.1 µM), for inactives: top-dose activity, positive = more growth | hit rate 0.4% among 270,000 | AID 2326; calls by dose curve; further: potency means the concentration at half of the fitted maximal effect; actives are rising curves; nearly all actives have a fitted effect of over 50% in size
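S. cerevisiae expressing influenza A NS1, grown in glucose, washed, then diluted 1:100 into pH 6.0 -URA galactose medium with 23 nl compound. Growth recovery read as OD600; NS1-free strain serves as control.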
Active calls of the source: *; ? = inconclusive; . = no result given; [ ] = remark or other dose. Unless noted, the call rests on the fitted dose curve; in most records, active means well fitted inhibition curve with a large enough effect; inconclusive means small, poorly fitted or top-dose-only effect, or another doubt; inactive means no such curve, though single readings can be large or run the other way.

SMILES	Shiga toxin inh	Pf growth 48h	Cycloheximide cs	Pf growth 96h	NS1 function inh
CCn1c2ccccc2c2nnc(SCC(=O)NC(C(=O)OC)C(C)C)nc21 (stereo unspecified)	.	.	.	.	-13%
CCc1ccc(N(CC(=O)NC2CCCCC2)C(=O)CCC(=O)Nc2ccccn2)cc1	-8	-19%	-3	?	2%
Cc1ccsc1/C=N/NC(=O)Cc1ccc(Cl)cc1	19	-31%	9	8%	-41%
Cc1cc(OCC(=O)O/N=C(\N)Cc2cccs2)ccc1Br	18	4%	7	2%	-13%
CC(C)(C)c1csc(NC(=O)c2ccc(Br)o2)n1	99*	6%	47*	-20%	-58%
Cc1nc(-c2ccccn2)sc1C(=O)Nc1ccc(Cl)c(Cl)c1	128*	17%	26*	37%	-2%
Cc1ccc(OCc2ccc(C(=O)Nc3nccs3)o2)cc1C	47	-12%	25*	0%	16%
N=c1c(C(=O)NC2CCCCC2)cc2c(=O)n3ccccc3nc2n1CC1CCCO1 (stereo unspecified)	8	?	-3	?	2%
CCOC(=O)C(C)Oc1cccc2c(=O)n(CC(=O)N3CCN(C(=O)OCC)CC3)ccc12 (stereo unspecified)	-13	.	-3	-26%	-3%
COc1ccc2nc(N3CCCCC3)c(C#N)cc2c1	124*	?	64*	14%	-17%
O=C(O)c1cnn(-c2nc(-c3ccc(F)cc3)cs2)c1C(F)(F)F	73*	3%	15	-32%[1.15 µM]	4%
CCN1c2ccccc2-c2nc3ccccc3n2C1c1ccncc1 (stereo unspecified)	-14	5.2µM*	-7	10µM*	-132%
Cc1nn(S(=O)(=O)c2ccc(Cl)cc2)c(C)c1Sc1ccc([N+](=O)[O-])cc1	-4	-22%	-2	?	7%
O=C(Nc1ccc(Cl)cc1Cl)NC1CCN(S(=O)(=O)c2ccc(F)cc2)CC1	6	91%	-2	15%	-7%
COc1ccc(C(C(=O)NC2CCCCC2)N(C(=O)Cc2c[nH]c3ccccc23)c2ccccc2C)cc1OC (stereo unspecified)	-13	?	-2	13µM*	29%
COC(=O)CSc1nnc(-c2ccc(OC)c(OC)c2)o1	-27	12%	6	-6%	-8%
COc1cc(NC(=O)COC(=O)c2ccccc2SCC(=O)N2CCCC2)cc(OC)c1	.	?	.	-3%	.
Nc1ccc(S(=O)(=O)Nc2ccc(C(=O)c3ccccc3)cc2)cc1	-3	9%	1	-8%	19%
O=C(NC(=S)NCCC1=CCCCC1)c1ccco1	107*	116%	37*	?	-19%
O=C(c1ccc(F)cc1)c1cc2ccccc2o1	41*	74%	26*	-21%	-1%
O=C(Nc1cccc(F)c1)c1ccc(-c2ccccc2C(F)(F)F)o1	50*	?	31*	15µM*	-61%
Cc1cccc(Cn2cc(C=O)c3ccccc32)c1	-4	-6%	-1	?	?
Cc1cc(N/N=C/c2ccc(O)cc2O)c2ccccc2n1	22	?	5	-23%	-5%
CC1CCCN(S(=O)(=O)c2ccc(C(=O)Nc3sc4c(c3C(N)=O)CCN(C)C4)cc2)C1 (stereo unspecified)	-12	?	-3	?	-7%
COc1ccc(OC)c(CN2CCN(C(=O)c3cccc4ccccc34)CC2)c1	-25	-3%	1	7%	-12%
SMILES	Shiga toxin inh	Pf growth 48h	Cycloheximide cs	Pf growth 96h	NS1 function inh
CCOC(=O)CCCCC(=O)c1[nH]c(=O)[nH]c1CSc1nc(C)cc(C)n1	-6	.	-4	7%	-16%
O=C(CCn1c(=O)oc2ccccc21)Nc1nc2ccccc2s1	44*	14%	13*	8%	-10%
CCOC(=O)CNC(=O)CSc1nnc(-c2ccccc2)n1Cc1ccco1	-11	0%	8	12µM*	0%
COc1ccc(CCC(=O)Nc2cccc(S(=O)(=O)N3CCCCCC3)c2)cc1	.	?	.	0%	.
CCOc1ccccc1Nc1ncnc2ccccc12	12	7%	-3	-20%	-13%
CC1CN(c2ncnc3c2cnn3-c2ccc(Cl)cc2)CC(C)O1 (stereo unspecified)	31	.	15	221%	-18%
COc1ccc(/C=C2/Sc3ccc(C(=O)NCCN4CCCCCC4)cc3NC2=O)cc1	-15	9.3µM*	8	?	1%
c1ccc(OCCOc2cccc3cccnc23)cc1	68*	50%	33*	10µM*	-3%
O=C(/C=C/c1ccco1)Nc1ccc2nc3n(c(=O)c2c1)CCCC3	66*	64%	52*	?	.
Cc1ccc(C(=O)NCCC2=CCCCC2)cc1S(=O)(=O)N1CCOCC1	.	12µM*	.	?	.
COc1cc(NC2c3ncccc3C(=O)N2Cc2ccco2)cc(OC)c1 (stereo unspecified)	-1	?	9	3.7µM*	1%
COC(=O)Nc1nc2ccc(C(=O)c3cccs3)cc2[nH]1	.	56%	.	26%	0%
Cc1ccc(C)c(NC(=O)c2cc3ccccn3n2)c1	99*	112%	27*	33%	-11%
COc1ccc(CNC(=O)[C@H](C)NC(=O)C2CCN(C(=O)[C@@H](N)CCSC)CC2)cc1	-2	-11%	-1	?	13%
CCN(C(=O)COC(=O)CSc1ccc(F)cc1)c1c(N)n(Cc2ccccc2)c(=O)[nH]c1=O	.	-8%	.	-5%	.
Cc1ccc(NC(=S)/C(=C(\[O-])c2ccc(F)cc2)[n+]2ccccc2)cc1	36	2%	21*	0%	.
NC(=O)c1ccc(NC(=O)Nc2ccc3c(c2)OCO3)cc1	47*	53%	34*	26%	4%
CSc1cccc(NC(=O)Cc2ccccc2[N+](=O)[O-])c1	58	33%	19	-20%	2%
CN(CC(=O)Nc1ccc(Cl)c(Cl)c1)C(=O)CNC(=O)C1CCCCC1	.	32%	.	1%	.
Cc1ccc(NC(=O)CSc2nc3ccccc3c(=O)n2CCCN2CCCCC2)cc1Cl	-13	-15%	-16	?	.
COc1cccc(CC(=O)OCC(=O)NC2CCCC2)c1	.	-5%	.	-32%	.
CC(C)C[C@H](NC(=O)[C@@H]1Cc2c([nH]c3ccccc23)C2c3ccccc3C(=O)N21)C(=O)N1CCC[C@@H]1C(=O)O (stereo partly specified)	-2	?	-2	?	18%
CN1CCN(c2ccc(NC(=O)c3cccc(OCc4ccccc4)c3)cc2)CC1	60*	10µM*	23*	.	-13%
Nc1c(C(=O)Nc2ccccc2Cl)nnn1-c1ccc2c(c1)OCCO2	65*	228%	33*	?	-2%
FCCCOc1ccc(CN2CCN(c3ccccc3F)CC2)cc1	-6	1%	-3	30%	-3%
Cc1ccc(S(=O)(=O)c2cc3c(=O)n4ccccc4nc3n(CC3CCCO3)c2=N)cc1 (stereo unspecified)	.	.	.	.	7%
